Source: PubChem BioAssay AID504374 (National Center for Advancing Translational Sciences (NCATS), 2011)
Screen size: about 1,500 compounds; about 100 (6.7%) were called active. Entries that show only a call come without a potency. About 7% were inconclusive and are not listed. Calls come from the whole dose curve; as a rule, active = well fitted inhibition curve with a large enough effect; inconclusive = small, poorly fitted or top-dose-only effect, or effect the other way; inactive = flat fitted curve, though single readings scatter. The sample as a whole holds a higher share of actives than the screen did.
Note: nearly all actives have a fitted effect of over 60% in size.
Potency is the fitted concentration of half-maximal effect.

Each compound was assayed against Runt-related transcription factor 1 (Homo sapiens) + Core-binding factor subunit beta (Homo sapiens) (UniProt Q01196+Q13951) (assay: qHTS Assay for Compounds Blocking the Interaction Between CBF-beta and RUNX1 for the Treatment of Acute Myeloid Leukemia: Hit Validation). Details: AlphaScreen CBFb-His/RUNX1-biotin binding; series mostly up to 59.8 µM.
Runt-related transcription factor 1 (Homo sapiens) + Core-binding factor subunit beta (Homo sapiens), sequence (Q01196 whole entry, looked up): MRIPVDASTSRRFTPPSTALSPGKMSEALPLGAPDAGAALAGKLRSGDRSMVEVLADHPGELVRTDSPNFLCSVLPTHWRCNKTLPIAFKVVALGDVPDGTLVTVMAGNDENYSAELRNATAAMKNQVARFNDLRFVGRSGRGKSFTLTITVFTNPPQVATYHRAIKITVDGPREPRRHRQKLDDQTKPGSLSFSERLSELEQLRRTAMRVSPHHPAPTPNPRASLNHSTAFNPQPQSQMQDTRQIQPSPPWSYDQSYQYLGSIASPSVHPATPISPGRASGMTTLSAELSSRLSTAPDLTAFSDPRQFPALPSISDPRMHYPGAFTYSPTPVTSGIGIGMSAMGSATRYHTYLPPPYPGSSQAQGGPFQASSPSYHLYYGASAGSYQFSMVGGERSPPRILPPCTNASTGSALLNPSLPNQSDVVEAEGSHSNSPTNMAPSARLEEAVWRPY
Runt-related transcription factor 1 (Homo sapiens) + Core-binding factor subunit beta (Homo sapiens), sequence (Q13951 whole entry, looked up): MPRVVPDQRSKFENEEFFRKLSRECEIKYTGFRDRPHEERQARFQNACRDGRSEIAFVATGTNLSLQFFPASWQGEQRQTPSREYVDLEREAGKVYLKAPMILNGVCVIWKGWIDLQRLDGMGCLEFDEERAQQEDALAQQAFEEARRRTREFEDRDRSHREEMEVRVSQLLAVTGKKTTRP
Outline: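 AlphaScreen proximity assay: His-tagged CBF-beta and biotinylated RUNX1 (30 nM each) preincubated 20 min, then compound 15 min, then nickel and streptavidin beads 90 min, all at room temperature; signal read at […]em 440 nm.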
For Cc1ccc(C2N=C(N)Nc3nc(=O)c4ccccc4n32)cc1 (centres undefined), the Potency was “inactive”. CC(C)(C)NC(=O)NCCc1ccccc1 was tested, and the Potency was “inactive”. In the case of CC(=O)c1cc(O)c2ccccc2c1O, the Potency is reported as “inactive”. With CCCOc1ccc(-c2nc(-c3ccc([N+](=O)[O-])cc3)cs2)cc1 the Potency was “inactive”. Cc1cccnc1NC(=O)c1csnn1 was tested, and the Potency was “inactive”. COCc1cc(=O)n2[nH]c(-c3ccco3)cc2n1 was tested, and the Potency was “inactive”. In the case of Cc1cc2nc3ccc(=[N+](C)C)cc-3sc2cc1N, the Potency is reported as 6.31 µM (active). With O=[N+]([O-])c1cc2c(cc1/C=N/n1c(-c3ccccn3)n[nH]c1=S)OCO2 the Potency was 10 µM (active). For Cc1ccccc1NC(=S)Nc1ccccn1, the Potency was “inactive”. In the case of CCCCNC(=O)Nc1ncn[nH]1, the Potency is reported as “inactive”. With C/C(=N\O)c1c(O)cc(-c2ccccc2)n(-c2ccccc2)c1=O the Potency was “inactive”. With Oc1ccc(/C=N/NC(=S)Nc2cccnc2)c(O)c1 the Potency was 1.58 µM (active). In the case of c1cnc2c(c1)ccc1cccnc12, the Potency is reported as 1.12 µM (active). Cc1onc(-c2c(Cl)cccc2Cl)c1C(=O)Nc1nc(C(C)(C)C)cs1 was tested, and the Potency was “inactive”. With Clc1ccc(Nc2ccc(Cl)nn2)cc1 the Potency was “inactive”. In the case of COc1ccc(Nc2cc(=O)n(-c3ccccc3)c3c2c(=O)n(C)c(=O)n3C)cc1, the Potency is reported as “inactive”. With CCOc1ccc(/C=C2\CCc3ccccc3C2=O)cc1 the Potency was “inactive”. With Cc1ccc(C)c(C(=O)CCC(=O)O)c1 the Potency was “inactive”. With O=C(N/N=C/c1ccco1)c1cc(C2CC2)[nH]n1 the Potency was “inactive”. In the case of CCC1(CC)Nc2ccccc2C(=O)N1c1ccc(OC)cc1, the Potency is reported as “inactive”. O=C(O)C1=CC(=C(c2ccc(O)c(C(=O)O)c2)c2ccc(O)c(C(=O)O)c2)C=CC1=O was tested, and the Potency was 1.78 µM (active). C/C(=N\Nc1ccc(C#N)cc1[N+](=O)[O-])c1ccc(O)cc1 was tested, and the Potency was “inactive”. Cc1cc(N2CCOCC2)n2ncc(-c3ccc(Cl)cc3)c2n1 was tested, and the Potency was “inactive”. O=C(/C=C/c1ccccc1)Nc1cccnc1Oc1ccccc1F was tested, and the Potency was “inactive”. With Cc1ccc(-c2c[n+](CC(=O)Nc3ccccc3C)c3n2CCC3)cc1 the Potency was “inactive”. In the case of CC1=CC(=O)CC(C)(C)C1(O)/C=C/C(C)=C/C(=O)O (centres undefined), the Potency is reported as “inactive”. For C=CCn1c(=O)c2ccccc2n2nnc(C(=O)OCC)c12, the Potency was “inactive”. With COc1cc(/C=N/n2c(-c3ccccc3)n[nH]c2=S)cc(OC)c1O the Potency was “inactive”. For COc1ccc(/C(C)=N/NC(=O)CNC(=O)Cc2ccccc2)c(OC)c1, the Potency was “inactive”.
